Test results from PubChem BioAssay (NCI).
The panel holds about 83,000 compounds, 20% with a hit somewhere; the sample as a whole holds those more often.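 Negative percent growth values reflect cell death: -40 means 40% of the cells present at the start died, and -100 means all died.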 A number with no mark means an inactive call. The source made the active and inactive calls. Rule for the calls: active = growth percent below 10; inactive = the rest.

The molecules below were run on CCRF-CEM leukemia (assay: NCI-60 one-dose screen, 48 h (100 = growth as untreated, 0 = no growth, -100 = all killed)). Details: 10 µM.
In the case of O=C1/C(=C\c2ccccc2)CN(C(=O)c2ccccc2F)C/C1=C\c1ccccc1, the growth is reported as -7.33% (active). COc1ccc(/C=C/C(C)=N/OCC(=O)O)cc1 was tested, and the growth was 95.7%. With COc1ccc(-c2nn(-c3cccc(NC(=O)Nc4ccc(Cl)c(C(F)(F)F)c4)c3)cc2-c2ccncc2)cc1Cl the growth was -3.16% (active). For CS(=O)(=O)Nc1ccc(Nc2c3ccccc3nc3cc([N+](=O)[O-])ccc23)cc1, the growth was 2.39% (active). Cc1ccc(C)c(C(O)(c2cc(C)ccc2C)C2(O)CCCCC2)c1 showed a growth of 94.3%. Work on CC1CC(=O)OC(C)C1 (stereo unspecified) yielded a growth of 101%. CN(C)c1ccc(N=C2C=CC(=O)c3ccccc32)cc1 showed a growth of 70.5%. Work on Cc1ccc(NC(=O)NC2CCCCC2)cc1 yielded a growth of 98.9%. COc1ccc(/C=C2/CN(C(=O)c3ccc(C)cc3)C/C(=C\c3ccc(OC)cc3)C2=O)cc1 was tested, and the growth was 71.3%. For Cc1ccc(Nc2cc(C)nc(NCCCNc3ccnc4cc(Cl)ccc34)n2)cc1, the growth was -27.8% (active). With O=C1/C(=C\c2ccc(F)cc2)CN(C(=O)c2ccccc2F)C/C1=C\c1ccc(F)cc1 the growth was -16.4% (active). With c1ccc([I+]c2ccccc2)cc1 the growth was 51.5%. Molecule Cc1[nH]nc2c1C(c1cnn(C)c1)C(C#N)=C(N)O2 (stereo unspecified) has a growth of 101%. CCOC(=O)N1C/C(=C/c2ccc(OC)cc2)C(=O)/C(=C/c2ccc(OC)cc2)C1 was tested, and the growth was 6.4% (active). Molecule COc1ccc(Nc2ncnc3c2c(SC)nn3-c2ccccc2)cc1 has a growth of 98.5%. CSC1=NCCCC1 showed a growth of 103%.
